Experiment [1] is described as follows: qHTS Assay for Lipid Storage Modulators (AID 1519; calls by dose curve; as to activity change, negative = inhibition: % is scaled to controls: 0 for no effect and ±100 for the full control effect). As to conditions: Drosophila S3 cells, BODIPY lipid droplet/cell ratio, laser cytometry, cells loaded with oleic acid; for activity change, negative = inhibition: at 57.5 µM (top of the series). The method, boiled down: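 Cells seeded at 5,000 per well were treated with compounds over a concentration series and loaded with oleic acid (400 uM, as added). Lipid droplet fluorescence (488 nm excitation, 500-530 nm channel) was read by laser-scanning cytometry and normalized to 20 uM Triacsin C.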
A general note: In qHTS, concentration-response curves come from the screen itself.

The target of experiment [2] is ATP-dependent 6-phosphofructokinase (Trypanosoma brucei brucei) (UniProt O15648). The experiment is described as follows: qHTS Assay to Find Inhibitors of T. brucei phosphofructokinase: hit validation (AID 492961).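 Also: luminescence reports ADP formed as PFK phosphorylates fructose-6-phosphate with ATP; % is scaled to controls: 0 for no effect and ±100 for the full control effect.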 As to conditions: T. brucei PFK, ADP-Glo luminescence; series mostly up to 24.3 µM. In short, it runs like this: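 ADP-Glo luminescence read-out of ADP formed by 1.25 nM PFK from 0.1 mM ATP and 0.5 mM F6P (TEA pH 8.0, 45 min, RT). Compounds titrated; activity normalized to no-enzyme and full-enzyme controls.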
Chain of ATP-dependent 6-phosphofructokinase (Trypanosoma brucei brucei) (O15648 whole entry, looked up): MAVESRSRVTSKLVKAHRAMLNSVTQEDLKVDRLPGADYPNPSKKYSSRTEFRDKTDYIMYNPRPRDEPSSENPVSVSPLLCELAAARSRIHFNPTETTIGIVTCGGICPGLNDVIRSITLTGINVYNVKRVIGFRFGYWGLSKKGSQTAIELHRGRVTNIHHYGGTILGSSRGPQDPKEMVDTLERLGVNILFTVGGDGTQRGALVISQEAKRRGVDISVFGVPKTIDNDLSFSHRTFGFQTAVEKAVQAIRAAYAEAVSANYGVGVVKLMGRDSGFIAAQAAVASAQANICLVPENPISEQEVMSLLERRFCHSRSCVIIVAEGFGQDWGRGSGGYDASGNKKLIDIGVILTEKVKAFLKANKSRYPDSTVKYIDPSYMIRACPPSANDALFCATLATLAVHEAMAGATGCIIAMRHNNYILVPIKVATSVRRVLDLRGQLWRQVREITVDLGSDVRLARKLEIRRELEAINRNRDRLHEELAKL

Experiment [3] concerns the target Ubiquitin carboxyl-terminal hydrolase 1 (Homo sapiens) (UniProt O94782). The experiment is described as follows: Inhibitors of USP1/UAF1: Pilot qHTS (AID 504865).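 Also: rhodamine fluorescence freed from ubiquitin-rhodamine substrate followed over time; top concentration of the series differs between compounds; % is scaled to controls: 0 for no effect and ±100 for the full control effect; nearly all actives have a fitted effect of over 35% in size.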 As to conditions: purified USP1/UAF1, Ub-rhodamine cleavage fluorescence; series mostly up to 114 µM. In short, it runs like this: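 Deubiquitinase activity followed as kinetic rhodamine fluorescence release from 150 nM Ub-Rho. 1 nM USP1/UAF1 with compound, after 15 min room-temperature preincubation, in HEPES pH 7.8 buffer containing TCEP, EDTA, BSA and Tween-20.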

In experiment [4] the target is Luciferin 4-monooxygenase (Photinus pyralis) (UniProt P08659). The experiment is described as follows: Biochemical firefly luciferase enzyme assay for NPC (AID 624030).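 Also: purified P. pyralis luciferase at 10 nM with luciferin and ATP substrate; 0% = DMSO and -100% = full luciferase inhibition by PTC124 control; nearly all actives have a fitted effect of over 70% in size.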 As to conditions: purified P. pyralis luciferase, luminescence, 5 min; series mostly up to 24.9 µM. The method, boiled down:
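Direct inhibition of firefly luciferase enzyme (10 nM final, 50 mM Tris Acetate) assessed by luminescence within 5 minutes. Percent activity scaled between DMSO and PTC124 positive control, with concentration-effect curves classified by fit quality and response.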

Experiment [5] is described as follows: qHTS profiling for inhibitors of Plasmodium falciparum proliferation (AID 504749).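 Also: 0% = DMSO vehicle and full inhibition = artemisinin control; nearly all actives have a fitted effect of over 60% in size.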 As to conditions: P. falciparum in erythrocytes, SYBR Green DNA, 72 h, at 28.7 µM (top of the series). In short, it runs like this:
(§1)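 Infected RBCs, 0.3% parasitemia/2.5% Hct final; cpd 72 h, 37 C, 5% CO2; lysis buffer with saponin/triton/SYBR Green I, o/n RT dark; FI 485/535; norm. to artemisinin (0.29 uM) and DMSO.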

In another experiment the test system is AS120. The experiment is described as above. As to conditions: P. falciparum in erythrocytes, SYBR Green DNA, 72 h; series mostly up to 12.8 µM. In short, it runs like this:
as §1

Another experiment deals with C2A. Described as above. As to conditions: P. falciparum in erythrocytes, SYBR Green DNA, 72 h; series mostly up to 12.8 µM. The method, boiled down:
as §1

A further experiment deals with CP191. Described as above. The settings on record: P. falciparum in erythrocytes, SYBR Green DNA, 72 h; series mostly up to 12.8 µM. In short, it runs like this:
as §1

The test system of another experiment is CP217. The experiment is described as above. As to conditions: P. falciparum in erythrocytes, SYBR Green DNA, 72 h; series mostly up to 12.8 µM. The method, boiled down: as §1
For another experiment, the system named is CP305. The description is as above. The settings on record: P. falciparum in erythrocytes, SYBR Green DNA, 72 h; series mostly up to 12.8 µM. In short, it runs like this: as §1
The subject of another experiment is CP329. The experiment is described as above. The settings on record: P. falciparum in erythrocytes, SYBR Green DNA, 72 h; series mostly up to 12.8 µM. The method, boiled down:
as §1

The next experiment concerns ECU. The experiment is described as above. As to conditions: P. falciparum in erythrocytes, SYBR Green DNA, 72 h; series mostly up to 12.8 µM. In short, it runs like this:
as §1

In the next experiment the test system is FAB9. The description is as above. As to conditions: P. falciparum in erythrocytes, SYBR Green DNA, 72 h; series mostly up to 12.8 µM. The method, boiled down:
as §1

The next experiment concerns N140. The description is as above. As to conditions: P. falciparum in erythrocytes, SYBR Green DNA, 72 h; series mostly up to 12.8 µM. The method, boiled down:
as §1

The next experiment deals with PC15. Described as above. The settings on record: P. falciparum in erythrocytes, SYBR Green DNA, 72 h; series mostly up to 12.8 µM. The method, boiled down:
as §1

A further experiment has as its system PC49. The description is as above. The settings on record: P. falciparum in erythrocytes, SYBR Green DNA, 72 h; series mostly up to 12.8 µM. The method, boiled down:
as §1

In another experiment the test system is TAB165. Described as above. As to conditions: P. falciparum in erythrocytes, SYBR Green DNA, 72 h; series mostly up to 12.8 µM. The method, boiled down: as §1
Setting [6] is: measured here: cell count channel max response.
[7] abbreviates: measured here: lipid channel max response.

Structures are written as SMILES. Inconclusive results are not listed. Active and inactive are the calls of the source. Unless noted, calls follow the shape of the dose curve; as a rule, active = well fitted curve in the direction sought with a large enough effect; inconclusive = small, poorly fitted or top-dose-only effect, or another doubt; inactive = no such curve, though single readings can be large; an effect the other way counts as inactive or inconclusive. Peptide text beside a SMILES is read from it.

Chain of Ubiquitin carboxyl-terminal hydrolase 1 (Homo sapiens) (O94782 whole entry, looked up): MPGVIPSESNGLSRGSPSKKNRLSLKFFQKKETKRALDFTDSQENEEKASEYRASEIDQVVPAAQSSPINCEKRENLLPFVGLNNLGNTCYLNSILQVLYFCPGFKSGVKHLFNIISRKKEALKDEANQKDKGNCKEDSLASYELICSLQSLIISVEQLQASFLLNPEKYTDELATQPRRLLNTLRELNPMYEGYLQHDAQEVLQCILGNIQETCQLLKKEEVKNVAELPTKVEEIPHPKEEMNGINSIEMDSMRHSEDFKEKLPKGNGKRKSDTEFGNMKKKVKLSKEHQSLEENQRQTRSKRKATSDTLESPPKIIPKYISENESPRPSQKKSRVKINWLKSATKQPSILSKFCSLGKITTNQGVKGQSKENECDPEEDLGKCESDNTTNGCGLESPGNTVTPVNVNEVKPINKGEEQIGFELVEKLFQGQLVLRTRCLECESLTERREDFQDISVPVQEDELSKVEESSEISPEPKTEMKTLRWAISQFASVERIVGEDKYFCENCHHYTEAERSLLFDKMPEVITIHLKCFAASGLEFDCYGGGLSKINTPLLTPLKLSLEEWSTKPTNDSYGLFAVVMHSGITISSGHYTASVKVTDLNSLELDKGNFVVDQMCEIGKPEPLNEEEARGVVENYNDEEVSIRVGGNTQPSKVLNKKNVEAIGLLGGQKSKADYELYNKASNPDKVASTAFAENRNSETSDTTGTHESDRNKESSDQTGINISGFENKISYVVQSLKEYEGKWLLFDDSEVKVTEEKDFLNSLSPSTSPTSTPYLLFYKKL
Chain of Luciferin 4-monooxygenase (Photinus pyralis) (P08659 whole entry, looked up): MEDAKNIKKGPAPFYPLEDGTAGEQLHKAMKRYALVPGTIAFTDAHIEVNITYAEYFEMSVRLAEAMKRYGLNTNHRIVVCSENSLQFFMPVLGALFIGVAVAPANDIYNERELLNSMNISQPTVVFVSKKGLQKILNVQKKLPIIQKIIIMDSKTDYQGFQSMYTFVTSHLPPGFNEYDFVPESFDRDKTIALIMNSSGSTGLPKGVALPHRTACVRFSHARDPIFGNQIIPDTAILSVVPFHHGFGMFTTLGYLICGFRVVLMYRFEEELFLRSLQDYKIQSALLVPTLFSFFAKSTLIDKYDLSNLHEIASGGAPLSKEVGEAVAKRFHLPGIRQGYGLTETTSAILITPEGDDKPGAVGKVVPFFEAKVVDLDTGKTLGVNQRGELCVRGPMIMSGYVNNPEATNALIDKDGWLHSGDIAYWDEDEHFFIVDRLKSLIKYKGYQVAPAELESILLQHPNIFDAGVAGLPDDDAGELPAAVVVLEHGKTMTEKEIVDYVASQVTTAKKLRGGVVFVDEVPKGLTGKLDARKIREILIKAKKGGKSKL

Take `N[C@@H]1C(O)OC(CO)C(O)C1O` (stereo partly drawn): in experiment [1], the activity change, negative = inhibition was 5.31% (inactive). Moreover, the max response was found to be 7.77% in [1] (setting [6]) and 20.8% in experiment [1] (setting [7]). Further, the compound was classed as inactive in [2]. Further, the Potency result (in [3]; in experiment [4]; with AS120; with C2A; in the experiment on CP191; with CP217) was “inactive” throughout. Moreover, the Potency result in the experiment with CP305, with CP329, with ECU, with FAB9, in the experiment on N140 and with PC15 was “inactive” each time. In addition, the Potency entry in the experiment on PC49 and in the experiment with TAB165 was “inactive” each time. Also, in experiment [5] (parasite line A), the activity, negative = inhibition was 3.86% (inactive).
On to `CCCC(=O)O[C@]1(C(=O)CO)CCC2[C@@H]3CCC4=CC(=O)CC[C@]4(C)C3C(O)C[C@]21C` (stereo partly drawn), for which, in [1], the activity change, negative = inhibition is 9.93% (inactive). For the same compound, the max response was 7.86% in [1] (setting [6]) and 23.2% in [1] (setting [7]). For the same compound, in experiment [2], the result was inactive. In addition, the Potency result (in experiment [3]; in experiment [4]; in the experiment on AS120; in the experiment on C2A; in the experiment on CP191; with CP217) was “inactive” each time. In addition, the Potency entry with CP305, in the experiment with CP329, in the experiment on ECU, in the experiment on FAB9, in the experiment on N140 and in the experiment on PC15 was “inactive” throughout. The Potency entry in the experiment with PC49 and in the experiment on TAB165 was “inactive” in each case. In addition, the values for the activity, negative = inhibition in [5] (parasite line A) and in experiment [5] (parasite line B) were 6.2% (inactive) and 17.5% (inactive), respectively.
Take `CN(C)CCc1c[nH]c2ccc(CC3COC(=O)N3)cc12` (stereo not drawn): in [1], the activity change, negative = inhibition is 10.6% (inactive). The max response is -1.36% in experiment [1] (setting [6]) and 11.4% in experiment [1] (setting [7]). The compound was called inactive in experiment [2]. The Potency entry (in [4]; in the experiment with AS120; in the experiment on C2A; in the experiment with CP191; in the experiment with CP217; with CP305) was “inactive” in each case. Further, the Potency entry with CP329, in the experiment with ECU, in the experiment with FAB9, with N140, with PC15 and in the experiment with PC49 was “inactive” in each case. Further, the Potency entry in the experiment on TAB165 was “inactive”. In addition, the activity, negative = inhibition was -2.15% (inactive) in experiment [5] (parasite line A) and 12.7% (inactive) in experiment [5] (parasite line B).
Take `COC(=O)C(Cc1ccccc1)NC(=O)C(N)CC(=O)O` (stereo not drawn) (H-Asp-Phe-OMe; configuration not given here): the activity change, negative = inhibition in experiment [1] is 5.29% (inactive). For the same compound, the results for the max response in [1] (setting [6]) and in experiment [1] (setting [7]) were -5.71% and 3.61%, respectively. For the same compound, the compound was called inactive in experiment [2]. Moreover, the Potency entry (in experiment [3]; in [4]; in the experiment with AS120; with C2A; in the experiment on CP191; in the experiment with CP217) was “inactive” in each case. For the same compound, the Potency entry in the experiment with CP305, in the experiment on CP329, in the experiment with ECU, in the experiment on FAB9, in the experiment on N140 and with PC15 was “inactive” throughout. Further, the Potency entry with PC49 and with TAB165 was “inactive” throughout. Also, the figures for the activity, negative = inhibition in experiment [5] (parasite line A) and in [5] (parasite line B) were 0% (inactive) and 12.1% (inactive), respectively.
For the compound `CC1(C)OC2CO[C@]3(COS(N)(=O)=O)OC(C)(C)OC3C2O1` (stereo partly drawn), in experiment [1], the activity change, negative = inhibition was -0.118% (inactive). The max response in experiment [1] (setting [6]) is 7.1%; in [1] (setting [7]), 8.91%. Moreover, the compound was called inactive in [2]. Further, the Potency entry (in experiment [3]; in experiment [4]; with AS120; in the experiment on C2A; in the experiment on CP191; with CP217) was “inactive” each time. The Potency entry in the experiment on CP305, in the experiment on CP329, in the experiment on ECU, in the experiment with FAB9, in the experiment on N140 and in the experiment on PC15 was “inactive” each time. In addition, the Potency entry with PC49 and in the experiment with TAB165 was “inactive” each time. Further, the figures for the activity, negative = inhibition in experiment [5] (parasite line A) and in experiment [5] (parasite line B) were 6.34% (inactive) and 12.5% (inactive), respectively.

The record behind these values is PubChem BioAssay (NCATS).
